Test results as given in paper PMC7862700, “An all-to-all approach to the identification of sequence-specific readers for epigenetic DNA modifications on cytosine”.

Key:
Test in all cases: DAPPL (digital affinity profiling via proximity ligation, sequencing); 10 mM Tris-HCl pH 7.5, 50 mM NaCl, 1 mM DTT, 4% glycerol, room temperature, 30 min; GST-TFs on glutathione beads, 16-mer random dsDNA library, 0.1% formaldehyde crosslink after washing; high values mean tight binding
FLI1 = target: T1, FLI1 (Homo sapiens, UniProt Q01543 1-452); conditions: protein: recombinant; tags: N-terminal GST; dsDNA, one strand shown
T1 sequence: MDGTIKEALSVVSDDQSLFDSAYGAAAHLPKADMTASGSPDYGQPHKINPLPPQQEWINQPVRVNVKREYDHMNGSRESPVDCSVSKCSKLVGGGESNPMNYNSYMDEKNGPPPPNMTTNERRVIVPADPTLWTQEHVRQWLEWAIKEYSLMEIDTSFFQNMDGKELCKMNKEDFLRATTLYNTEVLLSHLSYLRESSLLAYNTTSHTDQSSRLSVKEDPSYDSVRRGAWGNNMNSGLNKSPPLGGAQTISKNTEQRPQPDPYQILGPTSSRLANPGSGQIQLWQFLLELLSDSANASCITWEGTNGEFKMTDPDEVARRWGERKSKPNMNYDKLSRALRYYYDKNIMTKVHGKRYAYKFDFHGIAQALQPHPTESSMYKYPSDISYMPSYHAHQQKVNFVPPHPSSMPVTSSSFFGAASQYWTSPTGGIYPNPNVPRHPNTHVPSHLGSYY
Method in brief: (§1)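 Beads coated with glutathione captured GST-fused human transcription factors that had been expressed in yeast, and the factors were then given DNA barcodes and pooled with a tag-only sample. The pools were incubated with 200 nmole of a random double-stranded 16-mer DNA library in Tris/NaCl/DTT/glycerol buffer for 30 min at room temperature, washed, crosslinked with 0.1% formaldehyde and proximity-ligated with BsaI/T4 ligase at 37 °C for 1 h. PCR amplification and Illumina NextSeq500 sequencing came last. Binding signal is each hexamer's read frequency for a factor divided by its frequency for the tag-only sample.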

ELK1 = target: T2, ELK1 (Homo sapiens, UniProt P19419 1-428); conditions: protein: recombinant; tags: N-terminal GST; dsDNA, one strand shown
T2 sequence: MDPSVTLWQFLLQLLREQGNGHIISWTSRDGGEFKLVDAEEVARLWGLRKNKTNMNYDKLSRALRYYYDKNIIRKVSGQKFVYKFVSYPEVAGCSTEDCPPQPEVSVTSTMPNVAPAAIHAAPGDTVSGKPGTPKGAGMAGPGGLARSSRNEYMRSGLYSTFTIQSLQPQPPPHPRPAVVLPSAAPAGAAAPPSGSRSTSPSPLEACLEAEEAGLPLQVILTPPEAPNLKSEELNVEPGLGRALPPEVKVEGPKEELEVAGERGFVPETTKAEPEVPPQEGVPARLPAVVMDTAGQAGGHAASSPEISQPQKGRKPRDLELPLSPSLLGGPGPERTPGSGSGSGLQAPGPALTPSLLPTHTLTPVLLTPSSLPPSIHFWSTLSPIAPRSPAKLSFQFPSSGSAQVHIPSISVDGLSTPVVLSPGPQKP
Method in brief: as §1

GABPA = target: T3, GABPA (Homo sapiens, UniProt Q06546 1-454); conditions: protein: recombinant; tags: N-terminal GST; dsDNA, one strand shown
T3 sequence: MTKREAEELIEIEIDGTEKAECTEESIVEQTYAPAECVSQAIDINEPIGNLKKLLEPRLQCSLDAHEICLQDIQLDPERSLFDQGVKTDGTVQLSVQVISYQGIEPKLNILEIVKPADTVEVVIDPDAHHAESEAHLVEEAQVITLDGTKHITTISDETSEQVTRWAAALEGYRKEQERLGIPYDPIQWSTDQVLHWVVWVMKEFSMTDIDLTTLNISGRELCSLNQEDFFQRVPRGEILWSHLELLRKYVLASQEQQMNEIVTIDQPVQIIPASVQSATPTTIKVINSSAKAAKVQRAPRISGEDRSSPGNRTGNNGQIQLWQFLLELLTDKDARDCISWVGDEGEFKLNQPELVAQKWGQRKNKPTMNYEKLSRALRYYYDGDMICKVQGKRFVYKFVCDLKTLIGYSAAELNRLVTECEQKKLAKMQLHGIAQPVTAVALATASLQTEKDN
Method in brief: as §1

ERG = target: T4, ERG (Homo sapiens, UniProt P11308 1-479); conditions: protein: recombinant; tags: N-terminal GST; dsDNA, one strand shown
T4 sequence: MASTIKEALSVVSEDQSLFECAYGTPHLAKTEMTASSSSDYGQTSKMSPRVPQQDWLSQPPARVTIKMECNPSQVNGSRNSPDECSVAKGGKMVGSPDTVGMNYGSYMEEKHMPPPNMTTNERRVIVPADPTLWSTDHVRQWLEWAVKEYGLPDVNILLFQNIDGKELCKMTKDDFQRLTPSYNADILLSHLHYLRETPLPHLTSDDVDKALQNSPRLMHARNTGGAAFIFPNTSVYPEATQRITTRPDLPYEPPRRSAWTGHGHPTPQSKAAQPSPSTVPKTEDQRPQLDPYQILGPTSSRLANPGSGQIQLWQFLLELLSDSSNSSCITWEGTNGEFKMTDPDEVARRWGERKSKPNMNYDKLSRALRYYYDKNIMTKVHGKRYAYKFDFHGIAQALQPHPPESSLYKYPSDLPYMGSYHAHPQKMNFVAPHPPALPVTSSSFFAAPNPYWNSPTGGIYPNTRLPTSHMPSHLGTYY
Method in brief: as §1

ELF1 = ELF1 (Homo sapiens, UniProt P32519 1-619); conditions: protein: recombinant; tags: N-terminal GST; dsDNA, one strand shown
Method in brief: as §1

EHF = target: T5, EHF (Homo sapiens, UniProt Q9NZC4 1-300); conditions: protein: recombinant; tags: N-terminal GST; dsDNA, one strand shown
T5 sequence: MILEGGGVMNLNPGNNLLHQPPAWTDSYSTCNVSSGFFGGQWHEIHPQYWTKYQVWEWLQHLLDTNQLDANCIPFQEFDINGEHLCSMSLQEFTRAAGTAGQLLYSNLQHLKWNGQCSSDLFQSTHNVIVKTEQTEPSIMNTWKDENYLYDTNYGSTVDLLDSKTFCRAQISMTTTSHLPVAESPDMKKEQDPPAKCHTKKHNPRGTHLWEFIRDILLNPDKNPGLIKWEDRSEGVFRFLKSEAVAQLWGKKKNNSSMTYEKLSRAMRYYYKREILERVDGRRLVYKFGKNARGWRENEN
Method in brief: as §1

SPI1 = SPI1 (Homo sapiens, UniProt P17947 1-270); conditions: protein: recombinant; tags: N-terminal GST; dsDNA, one strand shown
Method in brief: as §1

SPIB = SPIB (Homo sapiens, UniProt Q01892 1-262); conditions: protein: recombinant; tags: N-terminal GST; dsDNA, one strand shown
Method in brief: as §1

ELK3 = target: T6, ELK3 (Homo sapiens, UniProt P41970 1-407); conditions: protein: recombinant; tags: N-terminal GST; dsDNA, one strand shown
T6 sequence: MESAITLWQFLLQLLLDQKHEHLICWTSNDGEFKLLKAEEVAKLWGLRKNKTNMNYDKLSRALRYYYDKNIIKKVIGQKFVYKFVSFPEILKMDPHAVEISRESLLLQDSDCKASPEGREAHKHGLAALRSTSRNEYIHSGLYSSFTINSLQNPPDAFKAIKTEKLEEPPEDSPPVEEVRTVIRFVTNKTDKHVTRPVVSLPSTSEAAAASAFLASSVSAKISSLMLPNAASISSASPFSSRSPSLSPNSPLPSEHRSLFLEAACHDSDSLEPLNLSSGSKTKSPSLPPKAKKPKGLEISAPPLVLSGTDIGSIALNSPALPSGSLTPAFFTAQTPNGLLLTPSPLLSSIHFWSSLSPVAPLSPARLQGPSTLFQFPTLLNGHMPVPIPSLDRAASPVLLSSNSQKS
Method in brief: as §1

FEV = target: T7, FEV (Homo sapiens, UniProt Q99581 1-238); conditions: protein: recombinant; tags: N-terminal GST; dsDNA, one strand shown
T7 sequence: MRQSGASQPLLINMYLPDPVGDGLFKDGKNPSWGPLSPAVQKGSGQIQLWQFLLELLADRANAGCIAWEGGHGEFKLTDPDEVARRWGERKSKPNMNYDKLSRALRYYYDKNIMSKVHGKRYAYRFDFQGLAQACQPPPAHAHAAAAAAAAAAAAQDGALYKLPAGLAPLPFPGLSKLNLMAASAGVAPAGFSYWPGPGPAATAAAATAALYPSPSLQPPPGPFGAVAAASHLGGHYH
Method in brief: as §1

ETV5 = ETV5 (Homo sapiens, UniProt P41161 1-510); conditions: protein: recombinant; tags: N-terminal GST; dsDNA, one strand shown
Method in brief: as §1

HSF1 = HSF1 (Homo sapiens, UniProt Q00613 1-529); conditions: protein: recombinant; tags: N-terminal GST; chain copies: 3; dsDNA, one strand shown
Method in brief: as §1

SPIC = target: T8, SPIC (Homo sapiens, UniProt Q8N5J4 1-248); conditions: protein: recombinant; tags: N-terminal GST; dsDNA, one strand shown
T8 sequence: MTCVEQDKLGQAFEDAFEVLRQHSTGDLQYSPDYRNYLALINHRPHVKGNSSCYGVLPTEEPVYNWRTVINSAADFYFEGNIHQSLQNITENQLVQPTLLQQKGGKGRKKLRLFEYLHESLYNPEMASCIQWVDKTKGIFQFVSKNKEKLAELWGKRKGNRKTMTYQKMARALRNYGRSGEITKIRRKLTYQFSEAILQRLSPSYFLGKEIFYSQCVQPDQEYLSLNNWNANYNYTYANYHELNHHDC
Method in brief: as §1

ELF4 = ELF4 (Homo sapiens, UniProt Q99607 1-663); conditions: protein: recombinant; tags: N-terminal GST; dsDNA, one strand shown
Method in brief: as §1

ELK4 = target: T9, ELK4 (Homo sapiens, UniProt P28324-2 1-405); conditions: protein: recombinant; tags: N-terminal GST; dsDNA, one strand shown
T9 sequence: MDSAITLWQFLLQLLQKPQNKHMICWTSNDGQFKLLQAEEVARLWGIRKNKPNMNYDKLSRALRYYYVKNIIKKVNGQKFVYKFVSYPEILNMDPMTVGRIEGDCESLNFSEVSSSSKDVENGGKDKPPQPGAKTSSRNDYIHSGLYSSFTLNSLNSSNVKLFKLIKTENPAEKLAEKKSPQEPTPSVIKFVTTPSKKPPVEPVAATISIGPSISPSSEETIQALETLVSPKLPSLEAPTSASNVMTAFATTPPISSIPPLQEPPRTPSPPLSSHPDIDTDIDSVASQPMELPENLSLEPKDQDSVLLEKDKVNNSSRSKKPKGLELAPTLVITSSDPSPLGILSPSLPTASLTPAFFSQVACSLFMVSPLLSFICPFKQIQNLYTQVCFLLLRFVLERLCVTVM
Method in brief: as §1

ETV2 = target: T10, ETV2 (Homo sapiens, UniProt O00321 1-342); conditions: protein: recombinant; tags: N-terminal GST; dsDNA, one strand shown
T10 sequence: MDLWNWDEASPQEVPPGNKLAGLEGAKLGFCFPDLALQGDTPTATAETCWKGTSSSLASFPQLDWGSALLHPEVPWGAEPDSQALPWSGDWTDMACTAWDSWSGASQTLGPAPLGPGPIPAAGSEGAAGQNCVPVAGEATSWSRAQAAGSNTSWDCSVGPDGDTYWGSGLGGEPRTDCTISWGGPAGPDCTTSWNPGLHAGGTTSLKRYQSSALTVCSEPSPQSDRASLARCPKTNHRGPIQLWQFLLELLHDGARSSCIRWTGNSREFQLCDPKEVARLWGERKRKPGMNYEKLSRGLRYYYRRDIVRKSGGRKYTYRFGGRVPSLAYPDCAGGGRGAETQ
Method in brief: as §1

ELF3 = target: T11, ELF3 (Homo sapiens, UniProt P78545 1-371); conditions: protein: recombinant; tags: N-terminal GST; dsDNA, one strand shown
T11 sequence: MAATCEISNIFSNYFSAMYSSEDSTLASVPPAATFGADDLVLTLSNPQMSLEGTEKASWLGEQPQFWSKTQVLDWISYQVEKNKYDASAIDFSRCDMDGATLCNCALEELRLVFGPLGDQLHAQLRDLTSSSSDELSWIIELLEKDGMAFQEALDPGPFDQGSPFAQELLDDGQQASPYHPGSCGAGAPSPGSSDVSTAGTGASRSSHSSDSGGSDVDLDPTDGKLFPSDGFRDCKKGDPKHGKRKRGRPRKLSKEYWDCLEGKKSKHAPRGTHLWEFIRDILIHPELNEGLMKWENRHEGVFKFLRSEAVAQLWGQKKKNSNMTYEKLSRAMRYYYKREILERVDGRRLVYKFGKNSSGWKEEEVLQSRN
Method in brief: as §1

CRX = CRX (Homo sapiens, UniProt O43186 1-299); conditions: protein: recombinant; tags: N-terminal GST; dsDNA, one strand shown
Method in brief: as §1

ETV1 = ETV1 (Homo sapiens, UniProt P50549 1-477); conditions: protein: recombinant; tags: N-terminal GST; dsDNA, one strand shown
Method in brief: as §1

Sequence of ETV1 (P50549 whole entry): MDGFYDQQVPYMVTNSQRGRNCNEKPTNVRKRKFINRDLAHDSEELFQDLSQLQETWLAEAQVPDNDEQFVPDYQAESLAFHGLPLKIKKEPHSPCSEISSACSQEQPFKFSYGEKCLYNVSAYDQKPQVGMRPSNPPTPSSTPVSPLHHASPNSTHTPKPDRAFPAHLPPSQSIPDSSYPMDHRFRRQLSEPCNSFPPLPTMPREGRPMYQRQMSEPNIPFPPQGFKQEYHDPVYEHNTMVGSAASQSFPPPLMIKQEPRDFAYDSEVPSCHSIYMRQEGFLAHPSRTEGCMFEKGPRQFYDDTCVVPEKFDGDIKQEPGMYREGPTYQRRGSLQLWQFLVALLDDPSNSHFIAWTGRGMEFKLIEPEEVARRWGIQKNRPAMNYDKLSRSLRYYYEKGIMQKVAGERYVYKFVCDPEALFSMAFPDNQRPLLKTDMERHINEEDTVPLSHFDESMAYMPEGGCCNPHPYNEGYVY
Sequence of CRX (O43186 whole entry): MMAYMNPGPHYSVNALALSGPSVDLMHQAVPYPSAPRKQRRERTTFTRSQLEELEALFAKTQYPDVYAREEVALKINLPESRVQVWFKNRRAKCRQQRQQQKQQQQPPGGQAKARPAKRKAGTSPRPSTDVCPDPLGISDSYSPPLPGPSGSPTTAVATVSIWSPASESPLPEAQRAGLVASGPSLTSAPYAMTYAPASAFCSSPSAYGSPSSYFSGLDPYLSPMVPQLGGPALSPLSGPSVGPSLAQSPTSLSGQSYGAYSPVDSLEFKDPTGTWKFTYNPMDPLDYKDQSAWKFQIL
Sequence of SPIB (Q01892 whole entry): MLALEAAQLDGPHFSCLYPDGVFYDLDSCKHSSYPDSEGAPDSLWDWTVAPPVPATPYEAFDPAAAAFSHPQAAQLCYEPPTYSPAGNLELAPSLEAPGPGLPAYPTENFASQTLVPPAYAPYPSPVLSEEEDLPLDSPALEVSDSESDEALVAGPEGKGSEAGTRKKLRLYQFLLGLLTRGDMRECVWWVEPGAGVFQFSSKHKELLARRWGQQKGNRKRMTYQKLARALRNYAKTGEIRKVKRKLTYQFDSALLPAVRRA
Sequence of HSF1 (Q00613 whole entry): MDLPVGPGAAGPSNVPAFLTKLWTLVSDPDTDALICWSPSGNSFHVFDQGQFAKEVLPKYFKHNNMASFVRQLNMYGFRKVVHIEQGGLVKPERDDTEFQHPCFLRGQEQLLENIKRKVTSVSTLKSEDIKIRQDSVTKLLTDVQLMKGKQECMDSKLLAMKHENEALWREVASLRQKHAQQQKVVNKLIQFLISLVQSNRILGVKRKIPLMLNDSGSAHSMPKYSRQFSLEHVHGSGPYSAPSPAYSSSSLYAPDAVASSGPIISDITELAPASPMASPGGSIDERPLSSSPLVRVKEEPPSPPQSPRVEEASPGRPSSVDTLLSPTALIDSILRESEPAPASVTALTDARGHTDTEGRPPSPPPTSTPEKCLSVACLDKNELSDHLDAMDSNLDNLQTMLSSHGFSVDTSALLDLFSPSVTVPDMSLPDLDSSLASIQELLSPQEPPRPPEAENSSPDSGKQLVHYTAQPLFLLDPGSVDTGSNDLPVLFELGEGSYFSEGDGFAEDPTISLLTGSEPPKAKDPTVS
Sequence of ELF1 (P32519 whole entry): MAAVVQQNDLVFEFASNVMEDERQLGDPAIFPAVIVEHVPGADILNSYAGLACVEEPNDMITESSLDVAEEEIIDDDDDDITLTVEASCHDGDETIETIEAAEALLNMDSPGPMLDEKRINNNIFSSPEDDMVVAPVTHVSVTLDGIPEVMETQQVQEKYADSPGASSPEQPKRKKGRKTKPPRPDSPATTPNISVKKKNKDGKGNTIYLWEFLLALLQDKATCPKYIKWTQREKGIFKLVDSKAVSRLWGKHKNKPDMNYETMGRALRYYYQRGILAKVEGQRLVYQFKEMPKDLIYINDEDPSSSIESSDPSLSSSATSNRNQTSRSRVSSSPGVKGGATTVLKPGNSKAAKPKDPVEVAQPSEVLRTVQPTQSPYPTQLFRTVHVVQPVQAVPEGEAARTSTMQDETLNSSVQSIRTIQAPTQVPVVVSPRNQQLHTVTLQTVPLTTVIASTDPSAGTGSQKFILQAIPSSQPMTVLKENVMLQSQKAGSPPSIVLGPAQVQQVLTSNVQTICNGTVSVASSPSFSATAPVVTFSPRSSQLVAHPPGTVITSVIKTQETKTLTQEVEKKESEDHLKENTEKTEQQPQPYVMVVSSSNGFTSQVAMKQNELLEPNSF
Sequence of ELF4 (Q99607 whole entry): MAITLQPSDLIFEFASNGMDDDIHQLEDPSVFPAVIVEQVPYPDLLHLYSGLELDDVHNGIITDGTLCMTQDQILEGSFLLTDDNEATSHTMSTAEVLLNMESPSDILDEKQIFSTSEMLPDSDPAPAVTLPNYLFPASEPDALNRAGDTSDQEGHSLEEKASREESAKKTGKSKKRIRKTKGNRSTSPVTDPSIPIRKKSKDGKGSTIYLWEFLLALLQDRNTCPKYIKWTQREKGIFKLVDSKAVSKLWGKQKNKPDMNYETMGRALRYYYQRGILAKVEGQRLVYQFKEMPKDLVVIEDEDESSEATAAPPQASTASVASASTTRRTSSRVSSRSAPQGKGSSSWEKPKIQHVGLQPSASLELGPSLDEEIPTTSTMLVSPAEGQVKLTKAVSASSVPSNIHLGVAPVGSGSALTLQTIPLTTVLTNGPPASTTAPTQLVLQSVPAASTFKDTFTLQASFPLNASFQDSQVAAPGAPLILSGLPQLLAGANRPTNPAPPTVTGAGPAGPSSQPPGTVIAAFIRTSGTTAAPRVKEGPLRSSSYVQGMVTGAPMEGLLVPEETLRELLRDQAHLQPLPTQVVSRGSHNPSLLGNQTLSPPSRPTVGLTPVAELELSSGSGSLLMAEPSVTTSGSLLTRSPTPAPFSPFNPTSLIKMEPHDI
Sequence of ETV5 (P41161 whole entry): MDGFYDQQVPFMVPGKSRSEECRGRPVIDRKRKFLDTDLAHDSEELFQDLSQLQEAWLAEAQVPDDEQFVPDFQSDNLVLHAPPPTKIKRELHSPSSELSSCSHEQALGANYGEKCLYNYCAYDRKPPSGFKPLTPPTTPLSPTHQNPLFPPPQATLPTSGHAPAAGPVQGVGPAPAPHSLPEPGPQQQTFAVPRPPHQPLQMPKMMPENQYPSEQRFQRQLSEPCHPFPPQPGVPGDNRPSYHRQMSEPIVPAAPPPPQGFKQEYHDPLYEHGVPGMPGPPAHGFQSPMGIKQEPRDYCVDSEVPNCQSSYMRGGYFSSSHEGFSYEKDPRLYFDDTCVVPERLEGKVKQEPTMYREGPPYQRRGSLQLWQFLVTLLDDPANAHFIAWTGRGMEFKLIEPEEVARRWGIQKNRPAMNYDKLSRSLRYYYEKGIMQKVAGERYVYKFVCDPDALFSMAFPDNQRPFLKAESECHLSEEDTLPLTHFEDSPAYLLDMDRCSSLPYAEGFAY

Sequence: CCTGGT
- binding signal (FLI1): 1.28 fold enrichment (6-mer frequency, TF over GST control)
- binding signal (ELK1): 1.34 fold enrichment (6-mer frequency, TF over GST control)
- binding signal (GABPA): 1.4 fold enrichment (6-mer frequency, TF over GST control)
- binding signal (ERG): 1.29 fold enrichment (6-mer frequency, TF over GST control)
- binding signal (ELF1): 1.44 fold enrichment (6-mer frequency, TF over GST control)
- binding signal (EHF): 1.47 fold enrichment (6-mer frequency, TF over GST control)
- binding signal (SPI1): 1.4 fold enrichment (6-mer frequency, TF over GST control)
- binding signal (SPIB): 1.52 fold enrichment (6-mer frequency, TF over GST control)
- binding signal (ELK3): 1.33 fold enrichment (6-mer frequency, TF over GST control)
- binding signal (FEV): 1.25 fold enrichment (6-mer frequency, TF over GST control)
- binding signal (ETV5): 1.42 fold enrichment (6-mer frequency, TF over GST control)
- binding signal (HSF1): 1.08 fold enrichment (6-mer frequency, TF over GST control)
- binding signal (SPIC): 1.34 fold enrichment (6-mer frequency, TF over GST control)
- binding signal (ELF4): 1.35 fold enrichment (6-mer frequency, TF over GST control)
- binding signal (ELK4): 1.2 fold enrichment (6-mer frequency, TF over GST control)
- binding signal (ETV2): 1.56 fold enrichment (6-mer frequency, TF over GST control)
- binding signal (ELF3): 1.13 fold enrichment (6-mer frequency, TF over GST control)
- binding signal (CRX): 1.1 fold enrichment (6-mer frequency, TF over GST control)
- binding signal (ETV1): 1.54 fold enrichment (6-mer frequency, TF over GST control)
